{"source": "PubChem BioAssay (NCI)", "note": "This is part of a sample that, as a whole, favours compounds with a hit. Of some 79,000 tested, about 15% had one in any assay. Unmarked numbers belong to inactive results. Rule as the data show it: active = growth inhibition above about 70%; inactive = the rest.", "data": [{"assay": "NCI Yeast Anticancer Drug Screen. Data for the bub3 strain (AID 167)", "settings": "S. cerevisiae bub3 mutant strain, at 50.0 µM, hits give high values", "in_short": "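Whole-cell yeast assay. The mutant strain was incubated with compounds, and growth inhibition was determined by comparison with vehicle-treated cells.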", "units": {"growth inhibition": "%"}, "values": [{"smiles": "Cc1oc2nc(N(C)C)nc(Cl)c2c1C", "growth inhibition": 22.1}, {"smiles": "CCn1c2ccc([N+](=O)[O-])cc2c2c([N+](=O)[O-])c(NC=O)ccc21", "growth inhibition": 13.8}, {"smiles": "O=C(Nc1ccc(S(=O)(=O)Nc2nccs2)cc1)c1cccnc1Nc1cccc(Cl)c1", "growth inhibition": 13.4}, {"smiles": "COc1cc(CC(=O)O)ccc1O", "growth inhibition": 1.45}, {"smiles": "O=C(Nc1ccc(I)cc1)c1ccc([N+](=O)[O-])cc1", "growth inhibition": 0.35}, {"smiles": "CC1CN=C(N(C(=O)Nc2ccc(F)c(Cl)c2)c2ccccc2)S1", "note": "(stereo not given)", "growth inhibition": 41.3}, {"smiles": "Cc1cc(CC(N)C(=O)O)ccc1O", "note": "(stereo not given)", "growth inhibition": 0.5}, {"smiles": "Cc1cccc(NC(=S)NC2CCCCC2)c1", "growth inhibition": 7}, {"smiles": "Cc1cccc2c1C1C(CC2=O)C(=O)c2ccccc2C1C", "note": "(stereo not given)", "growth inhibition": 11.6}, {"smiles": "Nc1ccc2c(c1)Cc1cc(O)ccc1-2", "growth inhibition": 9.9}, {"smiles": "CCCCS(=O)(=O)N(CCC)CCC", "growth inhibition": -3.95}, {"smiles": "Cc1cc(C)c(C2CNCc3cc4c(cc32)CNCC4c2c(C)cc(C)cc2C)c(C)c1", "note": "(stereo not given)", "growth inhibition": -62.8}, {"smiles": "N#Cc1nc(C(O)c2ccccc2)oc1N", "note": "(stereo not given)", "growth inhibition": -10.3}, {"smiles": "C/C=C/c1ccc(OC(C)C(=O)c2ccc3c(c2)OCO3)c(OC)c1", "note": "(stereo not given)", "growth inhibition": 6.7}, {"smiles": "NC1=Nc2ncccc2C(=O)NN1", "growth inhibition": 12.7}, {"smiles": "CC1CC(=O)CC[C@@H]1OCc1ccccc1", "note": "(stereo not given in full)", "growth inhibition": -8.95}, {"smiles": "COC(=O)C1=C(C(=O)OC)C23CC4CCC2(C(=O)C1O3)C4(C)C", "note": "(stereo not given)", "growth inhibition": 21.5}, {"smiles": "COc1ccc2ccc3cccnc3c2n1", "growth inhibition": 26.2}, {"smiles": "Cc1cccc(-c2cc(=O)c3c(C)cc(C)nc3[nH]2)c1", "growth inhibition": 24.1}, {"smiles": "C1CCCN(NC2=NCCO2)CC1", "growth inhibition": 1.45}, {"smiles": "O=C(OC1CC2CCC1C2)c1cc([N+](=O)[O-])cc([N+](=O)[O-])c1", "note": "(stereo not given)", "growth inhibition": -3.7}, {"smiles": "CC(=O)OC(c1ccccc1)C1(c2ccccc2)OCCO1", "note": "(stereo not given)", "growth inhibition": 1.4}, {"smiles": "CC1C=CCCC1COC(=O)C(=O)OCC1CC=CCC1C", "note": "(stereo not given)", "growth inhibition": 31.9}, {"smiles": "CCOC(=O)C/C(C)=N\\NC(N)=O", "growth inhibition": 26.1}, {"smiles": "OC1(c2ccc(F)cc2)CCNCC1", "growth inhibition": 19}, {"smiles": "COc1ccc(C2OC3=C(Nc4ccc([N+](=O)[O-])cc4N3)C2=O)cc1OC", "note": "(stereo not given)", "growth inhibition": -32.5}, {"smiles": "COC(=O)C1(CCCCCBr)CCCCCCCCCCC1=O", "note": "(stereo not given)", "growth inhibition": -25}, {"smiles": "Cc1ccc(S(=O)(=O)NC(C)C(=O)O)cc1", "note": "(stereo not given)", "growth inhibition": -7.65}, {"smiles": "CCNc1cc2oc(=O)cc(C)c2cc1C", "growth inhibition": -19}, {"smiles": "CCN(CC)C(C)(C)C(=O)/C=C/c1ccc(OC)cc1", "growth inhibition": 9.65}, {"smiles": "CC(=Nc1ccccc1)NO", "growth inhibition": -8.1}, {"smiles": "CN(C)c1ccc(C2(c3ccc(N(C)C)cc3)NNC(=O)c3ccccc32)cc1", "growth inhibition": 21.1}, {"smiles": "O=C1NC(Cc2ccc(O)cc2)C(=O)N1c1ccccc1O", "note": "(stereo not given)", "growth inhibition": -6.9}, {"smiles": "COC(C)CCOC(=O)c1ccccc1", "note": "(stereo not given)", "growth inhibition": -29.9}, {"smiles": "Cc1nc(-n2nc(-c3ccccc3)cc2-c2ccccc2)sc1C(=O)/C=C/c1ccc(Cl)c(Cl)c1", "growth inhibition": 22.4}, {"smiles": "O=C(O)C12CC3(C(=O)O)CC(C(=O)O)(CC(C(=O)O)(C1)C3=O)C2=O", "growth inhibition": -28.1}, {"smiles": "CCC(SC(CC)(CC(C)C)C(N)=O)C(N)=O", "note": "(stereo not given)", "growth inhibition": 6.9}, {"smiles": "O=C(NN=C1CCCCC1)c1ccccc1", "growth inhibition": -17.4}, {"smiles": "Nc1ccc2c(c1)C(=O)N(OS(=O)(=O)c1ccccc1)C2=O", "growth inhibition": 35}, {"smiles": "NC(=S)n1nc(-c2ccccc2)c(N=Nc2ccccc2[N+](=O)[O-])c1-c1ccccc1", "growth inhibition": 3.6}]}, {"assay": "NCI Yeast Anticancer Drug Screen. Data for the mlh1 rad18 strain (AID 175)", "settings": "S. cerevisiae mlh1 rad18 strain growth inhibition; at 50.0 µM; hits give high values", "in_short": "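Read-out is yeast growth inhibition, calculated against vehicle-only controls. The compound was applied to a strain engineered with DNA damage repair alterations.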", "units": {"growth inhibition": "%"}, "values": [{"smiles": "Cc1oc2nc(N(C)C)nc(Cl)c2c1C", "growth inhibition": -15}, {"smiles": "CCn1c2ccc([N+](=O)[O-])cc2c2c([N+](=O)[O-])c(NC=O)ccc21", "growth inhibition": 28.2}, {"smiles": "O=C(Nc1ccc(S(=O)(=O)Nc2nccs2)cc1)c1cccnc1Nc1cccc(Cl)c1", "growth inhibition": 61.2}, {"smiles": "COc1cc(CC(=O)O)ccc1O", "growth inhibition": -0.55}, {"smiles": "O=C(Nc1ccc(I)cc1)c1ccc([N+](=O)[O-])cc1", "growth inhibition": -4.5}, {"smiles": "CC1CN=C(N(C(=O)Nc2ccc(F)c(Cl)c2)c2ccccc2)S1", "note": "(stereo not given)", "growth inhibition": -29.9}, {"smiles": "Cc1cc(CC(N)C(=O)O)ccc1O", "note": "(stereo not given)", "growth inhibition": -16.6}, {"smiles": "Cc1cccc(NC(=S)NC2CCCCC2)c1", "growth inhibition": 9.4}, {"smiles": "Cc1cccc2c1C1C(CC2=O)C(=O)c2ccccc2C1C", "note": "(stereo not given)", "growth inhibition": 11.5}, {"smiles": "Nc1ccc2c(c1)Cc1cc(O)ccc1-2", "growth inhibition": 4.35}, {"smiles": "CCCCS(=O)(=O)N(CCC)CCC", "growth inhibition": -13.3}, {"smiles": "Cc1cc(C)c(C2CNCc3cc4c(cc32)CNCC4c2c(C)cc(C)cc2C)c(C)c1", "note": "(stereo not given)", "growth inhibition": -131}, {"smiles": "N#Cc1nc(C(O)c2ccccc2)oc1N", "note": "(stereo not given)", "growth inhibition": -71.1}, {"smiles": "C/C=C/c1ccc(OC(C)C(=O)c2ccc3c(c2)OCO3)c(OC)c1", "note": "(stereo not given)", "growth inhibition": -7.05}, {"smiles": "NC1=Nc2ncccc2C(=O)NN1", "growth inhibition": 24.8}, {"smiles": "CC1CC(=O)CC[C@@H]1OCc1ccccc1", "note": "(stereo not given in full)", "growth inhibition": 16.7}, {"smiles": "COC(=O)C1=C(C(=O)OC)C23CC4CCC2(C(=O)C1O3)C4(C)C", "note": "(stereo not given)", "growth inhibition": -5.15}, {"smiles": "COc1ccc2ccc3cccnc3c2n1", "growth inhibition": 2}, {"smiles": "Cc1cccc(-c2cc(=O)c3c(C)cc(C)nc3[nH]2)c1", "growth inhibition": -39.4}, {"smiles": "C1CCCN(NC2=NCCO2)CC1", "growth inhibition": 25.9}, {"smiles": "O=C(OC1CC2CCC1C2)c1cc([N+](=O)[O-])cc([N+](=O)[O-])c1", "note": "(stereo not given)", "growth inhibition": -3}, {"smiles": "CC(=O)OC(c1ccccc1)C1(c2ccccc2)OCCO1", "note": "(stereo not given)", "growth inhibition": 17.1}, {"smiles": "CC1C=CCCC1COC(=O)C(=O)OCC1CC=CCC1C", "note": "(stereo not given)", "growth inhibition": 19.9}, {"smiles": "CCOC(=O)C/C(C)=N\\NC(N)=O", "growth inhibition": 42.8}, {"smiles": "OC1(c2ccc(F)cc2)CCNCC1", "growth inhibition": 7.2}, {"smiles": "COc1ccc(C2OC3=C(Nc4ccc([N+](=O)[O-])cc4N3)C2=O)cc1OC", "note": "(stereo not given)", "growth inhibition": -0.7}, {"smiles": "COC(=O)C1(CCCCCBr)CCCCCCCCCCC1=O", "note": "(stereo not given)", "growth inhibition": -34.5}, {"smiles": "Cc1ccc(S(=O)(=O)NC(C)C(=O)O)cc1", "note": "(stereo not given)", "growth inhibition": 4.6}, {"smiles": "CCNc1cc2oc(=O)cc(C)c2cc1C", "growth inhibition": -28.2}, {"smiles": "CCN(CC)C(C)(C)C(=O)/C=C/c1ccc(OC)cc1", "growth inhibition": -18.4}, {"smiles": "CC(=Nc1ccccc1)NO", "growth inhibition": 2.1}, {"smiles": "CN(C)c1ccc(C2(c3ccc(N(C)C)cc3)NNC(=O)c3ccccc32)cc1", "growth inhibition": -0.3}, {"smiles": "O=C1NC(Cc2ccc(O)cc2)C(=O)N1c1ccccc1O", "note": "(stereo not given)", "growth inhibition": 3.5}, {"smiles": "COC(C)CCOC(=O)c1ccccc1", "note": "(stereo not given)", "growth inhibition": -31.2}, {"smiles": "Cc1nc(-n2nc(-c3ccccc3)cc2-c2ccccc2)sc1C(=O)/C=C/c1ccc(Cl)c(Cl)c1", "growth inhibition": 12.8}, {"smiles": "O=C(O)C12CC3(C(=O)O)CC(C(=O)O)(CC(C(=O)O)(C1)C3=O)C2=O", "growth inhibition": 17.3}, {"smiles": "CCC(SC(CC)(CC(C)C)C(N)=O)C(N)=O", "note": "(stereo not given)", "growth inhibition": -14.4}, {"smiles": "O=C(NN=C1CCCCC1)c1ccccc1", "growth inhibition": 0.2}, {"smiles": "Nc1ccc2c(c1)C(=O)N(OS(=O)(=O)c1ccccc1)C2=O", "growth inhibition": 47.2}, {"smiles": "NC(=S)n1nc(-c2ccccc2)c(N=Nc2ccccc2[N+](=O)[O-])c1-c1ccccc1", "growth inhibition": 9.45}]}]}
